From the supplement of paper PMC6555819

How the values were obtained:
Experiment in all cases: PBM binding z-score (relative to random genomic background probes); higher = stronger binding; sequences stand for … in GC…GCGATTGACAGCGTAGAATGAAGG
[1] = system: FXR:RXRa (NR concentration 270 nM, RXRa partner concentration 90 nM)
In short: (§1)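 Ligand-free nuclear receptor dimers were applied to custom Agilent 4×180K protein-binding microarrays whose double-stranded probes carried direct-repeat seeds, single-nucleotide variants, half-site ablations and random human genomic background sequences in 34-nt variable regions. Incubation lasted 1 h. Binding z-scores were computed against the random background probes from regression-normalized fluorescence.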

[2] = system: LXRa:RXRa (NR concentration 270 nM, RXRa partner concentration 90 nM)
In short: as §1

[3] = system: LXRa homodimer (NR concentration 270 nM)
In short: as §1

[4] = system: LXRb:RXRa (NR concentration 270 nM, RXRa partner concentration 90 nM)
In short: as §1

[5] = system: LXRb homodimer (NR concentration 270 nM)
In short: as §1

[6] = system: PPARa:RXRa (NR concentration 270 nM, RXRa partner concentration 90 nM)
In short: as §1

[7] = system: PPARg:RXRa (NR concentration 180 nM, RXRa partner concentration 90 nM)
In short: as §1

[8] = system: PPARg:RXRa 270nM:90nM, anti-RXR (NR concentration 270 nM, RXRa partner concentration 90 nM)
In short: as §1

[9] = system: PPARg:RXRa 30nM:10nM, anti-RXR (NR concentration 30 nM, RXRa partner concentration 10 nM)
In short: as §1

[10] = system: PPARg:RXRa 90nM:30nM, anti-RXR (NR concentration 90 nM, RXRa partner concentration 30 nM)
In short: as §1

[11] = system: PPARg:RXRa DBDmut IVT, anti-RXR (DBD mutation: RXRa K156A/R161A, NR concentration 270 nM, RXRa partner concentration 90 nM)
In short: as §1

[12] = system: PPARg:RXRa IVT, anti-PPARg (NR concentration 270 nM, RXRa partner concentration 90 nM)
In short: as §1

[13] = system: PPARg DBDmut:RXRa IVT, anti-PPARg (DBD mutation: PPARg1 K132A/R137A, NR concentration 270 nM, RXRa partner concentration 90 nM)
In short: as §1

[14] = system: PPARg DBDmut IVT, anti-PPARg (DBD mutation: PPARg1 K132A/R137A, NR concentration 270 nM)
In short: as §1

[15] = system: PPARg homodimer (NR concentration 180 nM)
In short: as §1

[16] = system: PXR:RXRa (NR concentration 270 nM, RXRa partner concentration 90 nM)
In short: as §1

[17] = system: PXR homodimer (NR concentration 270 nM)
In short: as §1

[18] = system: RARa:RXR (NR concentration 270 nM, RXRa partner concentration 90 nM)
In short: as §1

[19] = system: RARa homodimer (NR concentration 270 nM)
In short: as §1

[20] = system: RARb:RXRa (NR concentration 270 nM, RXRa partner concentration 90 nM)
In short: as §1

Row | Sequence | PBM binding z-score [1] | PBM binding z-score [2] | PBM binding z-score [3] | PBM binding z-score [4] | PBM binding z-score [5] | PBM binding z-score [6] | PBM binding z-score [7] | PBM binding z-score [8] | PBM binding z-score [9] | PBM binding z-score [10] | PBM binding z-score [11] | PBM binding z-score [12] | PBM binding z-score [13] | PBM binding z-score [14] | PBM binding z-score [15] | PBM binding z-score [16] | PBM binding z-score [17] | PBM binding z-score [18] | PBM binding z-score [19] | PBM binding z-score [20]
1 | ACTATAAGTTGACTTAGGGCAACCGATACGACGC | 0.483 | 0.919 | 0.287 | 0.215 | 0.348 | 0.427 | 1.23 | 0.205 | 0.44 | 0.54 | -0.174 | 0.419 | 0.924 | 0.648 | 0.0162 | 0.385 | 0.624 | 0.604 | 0.56 | 1.2
2 | CCTACTAGGTCAATGGTCAGCTAAAGCAGCTCGC | 3.38 | 2.41 | 0.529 | 1.87 | 0.47 | 4.62 | 8.83 | 7.23 | 6.92 | 7.71 | 7.63 | 7.77 | 2.1 | 1.05 | 2.62 | 1.26 | 0.377 | 1.95 | 0.521 | 3.89
3 | TCTTGTAGATCAAGCAGGATAAGAAAGCCTGAGT | -0.0578 | -0.0477 | -0.267 | -0.411 | -0.605 | 0.163 | -0.0969 | 0.937 | 2.58 | 1.76 | 1.53 | 0.265 | 0.695 | 0.533 | 0.027 | -0.0334 | 0.538 | 0.108 | 0.37 | -0.349
4 | TCACATAGGTAAAGGTGAAAGTCGAACGATATGA | 1.25 | 1.8 | 0.139 | 1.69 | -0.00674 | 3.07 | 2.67 | 3.48 | 4.04 | 3.75 | 2.47 | 2.45 | 0.764 | 0.579 | 1.1 | 1.19 | 0.504 | 1.75 | 1.33 | 2.05
5 | TCTAGCAGGCCAGAGGGGCACTCAAGAGGTACGG | -0.239 | -0.393 | -0.689 | -0.334 | -0.644 | 0.22 | 0.662 | 1.41 | 1.64 | 1.51 | 0.959 | -0.0435 | -0.531 | -0.834 | -0.877 | -0.511 | -0.673 | -0.329 | -0.905 | 0.329
6 | TCAGACAGGTGAAGGTAACTCACGTACGCAGTCG | 0.8 | 2.26 | -0.278 | 0.983 | -0.343 | 1.2 | 0.954 | 2.09 | 3.55 | 2.75 | 2.67 | 1.17 | 0.022 | -0.274 | 0.847 | 0.479 | -0.00874 | 0.651 | 0.536 | 1.07
7 | ACTAGCAGGCCAAGTTTGGGTCACACAAACAAAG | 0.341 | 0.408 | -0.252 | 1.17 | -0.354 | 1.85 | 0.563 | 0.793 | -0.154 | 0.0156 | 0.756 | 1.65 | 0.166 | -0.339 | 0.789 | 1.07 | -0.0733 | 1.95 | -0.318 | 1.91
8 | TAGCCTAGGACATTCAGGGGCCAGTATAGAAAGC | -0.499 | -0.54 | -0.456 | -0.243 | -0.646 | -0.572 | 0.256 | -0.544 | -0.505 | -0.409 | -0.851 | -0.425 | -0.632 | -1.43 | -1.03 | -0.401 | -0.611 | -0.598 | -0.859 | 0.541
9 | AGAACGAGGGCAATGAGTTGATAGCGCGGGTGGC | 0.136 | 0.127 | -0.734 | -0.343 | -0.754 | 1.25 | 0.897 | 0.618 | -0.31 | 0.0829 | 3.57 | 2.39 | 0.0277 | -0.898 | -0.335 | 1.62 | 4.62 | -0.0907 | -1.01 | 1.96
10 | TGAATGAGGTCATAAGATCAGGGAACGTTGCAAA | 7.31 | 5.47 | 0.779 | 4.4 | 1.39 | 5.96 | 6.96 | 6.58 | 4.09 | 6.04 | 4.55 | 5.82 | 2.51 | 1.96 | 1.71 | 4.37 | 0.734 | 5.17 | 0.421 | 4.55
11 | CCTACGGGGCCATTCAGAGGTCATTGATCATATG | 3.56 | 4.88 | 6.49 | 4.17 | 0.225 | 3.62 | 1.16 | 2.21 | 0.193 | 1.32 | 0.224 | 1.43 | -1.02 | -0.577 | 4.06 | 5.55 | 4.64 | 5.76 | 0.566 | 3.55
12 | CCTTACGGGTCACGAGGTTAAAGCACGACGAGCG | 7.54 | 4.81 | 0.696 | 4.3 | 0.192 | 6.28 | 7.86 | 7.25 | 3.78 | 6.28 | 3.53 | 5.39 | 0.774 | 0.583 | 4.94 | 4.93 | 0.408 | 6.28 | 1.03 | 4.76
13 | CGTCAGAGTTCAACTAAGGTAACGTAAAGCACGC | 6.8 | 5.7 | 3.39 | 3.95 | 1.39 | 4.78 | 3.46 | 3.98 | 1.19 | 2.53 | 0.228 | 1.32 | 0.422 | 0.416 | 2.24 | 5.76 | 6.21 | 4.1 | 1.3 | 4.73
14 | GCGACTAGGGCATCAGCAGGTTACCATAACTTAA | -0.0195 | -0.0261 | -0.362 | -0.000126 | -0.683 | 0.802 | 1.41 | 1.17 | -0.0852 | 0.611 | 4.76 | 3.7 | -0.562 | -0.523 | 0.128 | -0.0606 | -0.519 | 0.482 | -0.519 | 1.13
